# Test results from ChEMBL document CHEMBL4513216, “Probing the Open Global Health Chemical Diversity Library for Multistage-Active Starting Points for Next-Generation Antimalarials” (ACS Infect Dis, 2020).
# Among all 68,000 compounds or so, about 2,700 (4%) showed an effect of 50% or more. For the sample, strong results were picked, then their nearest neighbours and some compounds at random.
# Tested on: Plasmodium berghei
# Assay: Screen against P. berghei liver stage (PbLuc), transformed with Luciferase, at 2uM
# Type: functional, HepG2
# Details: tested at 2 uM
row,SMILES,INHIBITION [%]
1,CCc1nc(CN2CCCN(C(=O)C3CCOCC3)CC2)cs1,-17.37
2,Cc1cc(C(=O)N2CCc3nc(C4CCCN4)ncc3C2)cs1 (stereo not drawn),40.31
3,CN(C)Cc1cnc2n1CCN(C(=O)C1CC=CC1)CC2,46.27
4,CC(C)C(=O)NCc1cc(Br)ccc1F,-64.91
5,Cc1cn2c(n1)CCC(NC(=O)CCOc1cccc(F)c1)C2 (stereo not drawn),-34.22
6,Cc1ccc(S(=O)(=O)NC(=O)C2(c3ccccc3)CCC2)c(C)c1,53.81
7,COc1ccc2cc(-c3n[nH]cc3CN3CCSCC3)ccc2c1,30.34
8,O=C(N1CCCC1)N1CCC(Nc2ccncn2)CC1,39.44
9,c1csc(-c2noc(C3CN(Cc4ccc5c(c4)CCO5)C3)n2)c1,35.6
10,CS(=O)(=O)N1CCCC(Cc2ccnc(Nc3ccccn3)c2)C1 (stereo not drawn),3.38
11,CC(C)c1nnc2n1CCN(Cc1ccc3c(c1)OCO3)CC2,-21.23
12,Cc1ccc(CC(=O)N2CCCCC2c2nc(C)cs2)cn1 (stereo not drawn),-39.92
13,CCOc1nnc(CN2CCN(CCOC)C(CC)C2)s1 (stereo not drawn),-8.54
14,O=C(NCc1ccc(Cl)s1)NCc1nnc2n1CCCCC2,15.28
15,O=C(NCC1CC1)C1CN(C(=O)c2ccncc2)CC12CCOCC2 (stereo not drawn),-12.21
16,COC[C@H](C)Nc1cc(C)c2ccc(SC)cc2n1,45.56
17,Cc1ncsc1C(=O)NC1CCN(Cc2ccc(C(F)(F)F)cc2)CC1,74.35
18,NC(=O)c1cn(CC2CC2)c(C2CC2)n1,-4.87
19,Cc1ccnc(N2CCC(OCCN3CCCCC3)C2)n1 (stereo not drawn),12.29
20,FC1(F)CCN(Cc2ccccn2)CC12CCN(c1cccnc1)C2 (stereo not drawn),2.07
21,O=C(NCCSc1ccccc1F)NCc1cccnc1,68.04
22,COc1ccc2[nH]cc(-c3ccnc(NC4CCCC4)n3)c2c1,-4.95
23,Cc1cc(CN2CCC(c3cc(Cc4ccccc4)n[nH]3)CC2)[nH]n1,-3.32

row,SMILES,INHIBITION [%]
1,N#Cc1ccc(F)c(CNc2ccc(F)cc2OCCO)c1,-17.04
2,CCC(C(=O)N(C)Cc1cc(COC)[nH]n1)n1cccn1 (stereo not drawn),19.12
3,NC(=O)c1nc(CN2CCOC(C(F)(F)F)C2)no1 (stereo not drawn),43.91
4,Brc1cnc(NCCCOCC2CCOC2)nc1 (stereo not drawn),20.3
5,O=C(c1ccccn1)N1C[C@H]2CC[C@@H](C1)N(C(=O)CCc1cccs1)C2,-89.49
6,Cc1occc1C(=O)N1CC[C@@H](N2CCOCC2)[C@@H]1Cc1ccccc1,-23.67
7,CCc1cc(CNC(=O)N(C2CC2)C(C)c2ccco2)[nH]n1 (stereo not drawn),61.42
8,O=C(c1ccncc1)N1CCc2onc(CN3CCCC3)c2C1,37.35
9,Cc1nn(C)c2c(NCc3ccccn3)nc(C(C)C)nc12,72.41
10,O=C(NCC(F)(F)F)c1ccc(-c2ccco2)[nH]c1=O,-5.09
11,Cc1nc(N2CCN(C(=O)c3ccco3)CC2)c2c(n1)c(C)nn2C,1.77
12,N#Cc1ccc(SCCOCCO)c(Cl)c1,53.63
13,c1cnnc(N2CCCC2CNCc2cscn2)c1 (stereo not drawn),4.19
14,CCc1cc(C(=O)N2CCc3nc4c(C)csc4c(=O)n3CC2)on1,51.32
15,Cc1nc(N(C)C)ncc1C(=O)NCCc1csc(-c2ccncc2)n1,40.05
16,CC(=O)N1CC(C)CN(C(=O)c2cccnc2C)c2ccccc21 (stereo not drawn),-5.98
17,COc1cccc(-n2nnc(C(=O)N3CCCCCC3)c2C)c1,30.05
18,CCn1cnnc1CNC(=O)N1CCN(c2nccs2)CC1,17.31
19,CCOCCCNC(=O)NCc1c(C)nn(C)c1C,6.4
20,CCN1C[C@@H]2C[C@H](C(=O)Nc3ccccc3)[C@H](C1)O2,37.65
21,COc1cccc(CN2CCC3(CCN(c4ncc(C)cn4)CC3)C2)c1,13.26
22,CCc1cc(NCC(N)=O)nc(N2CCCCC2)n1,55.18
23,Cc1ccc(-c2cc(CN3CCc4cnc(C)nc4C3)on2)cc1,-34.82

row,SMILES,INHIBITION [%]
1,CCn1nccc1CNC(=O)C1CCCCC1,-39.57
2,CCNc1ncc(C(=O)NCc2ccc(F)c(C(F)(F)F)c2)cn1,-18.6
3,CCCN(C)S(=O)(=O)NC(=O)c1ccc(CC)o1,13.28
4,CCC(C)n1cnc(S(=O)(=O)N(Cc2cccnc2)C(C)C)c1 (stereo not drawn),59.03
5,Cc1cc(C)cc(C(=O)Nc2cccc(CN3CCCC3C(N)=O)c2)c1 (stereo not drawn),57.01
6,Cc1cc(Cn2cc(C(C)Cc3ccc4c(c3)OCO4)nn2)n[nH]1 (stereo not drawn),49.88
7,Cc1cccc(S(=O)(=O)N2CSCC2C(=O)NC(C)(C)C)c1 (stereo not drawn),55.18
8,Cc1cc(C)c(CNC(=O)N2CCN(c3ccccn3)CC2)c(=O)[nH]1,7.64
9,Nc1ncnc2[nH]c(N3CCCCC3)nc12,-87.36
10,CN(C)C1CCN(C(=O)NCc2ccc(Cn3cncn3)cc2)CC1,-8.87
11,COc1cccc(OCC2CCCN(C(=O)CCc3cc(O)no3)C2)c1 (stereo not drawn),-29.65
12,CNC(=O)CN1CCOCC2(C1)CN(C(=O)CC(C)C)CCO2 (stereo not drawn),-1.18
13,CS(=O)(=O)NCCNC(=O)c1cnc(-c2ccccc2)nc1,73.01
14,O=C(c1cc(CC2(NC3CCCCC3)COC2)no1)N1CCCCC1,10.08
15,COc1ccc(-c2cc(C3CCOC3)c(C#N)c(N)n2)cn1 (stereo not drawn),7.64
16,O=C(Nc1ccc2c(c1)OCO2)N1CCN(CCc2ccccc2)CC1,20.76
17,Cc1cc(CN(C)C2CCCN(Cc3noc(C4CC4)n3)C2)no1 (stereo not drawn),28.65
18,C1=CCN(c2nc(CC3CC3)nc3c2CCN(C2CCOCC2)CC3)C1,-59.35
19,Cc1nc(C)n(CC2CCCN(Cc3cn4c(C)cccc4n3)C2)n1 (stereo not drawn),60.64
20,Cc1ccc2nc(C)c(C)c(C(=O)NCCCn3ccnn3)c2c1,56.21
21,COCC(=O)N1CCO[C@H]2[C@H](OC)CC[C@@H]21,7.86
22,COc1ccc(CN2CCC3(CCCN(c4ncc(F)cn4)C3)C2)cc1 (stereo not drawn),-50.35
